# Measured values from PubChem BioAssay (NCI).
# About 79,000 compounds went through this panel and 15% of them were active in at least one assay; those are over-represented in the sample as a whole. A number with no mark means an inactive call. The source made the active and inactive calls. No stated cut-off is given here; in the data, active means growth inhibition above about 70%; inactive means the rest.
# Legend:
# [1] = NCI Yeast Anticancer Drug Screen. Data for the rad50 strain (AID 155);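 further: 0% = growth of vehicle-only cultures of the same strain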; details: S. cerevisiae rad50 strain growth inhibition, hits give high values
# Method in brief: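 Yeast carrying a defined DNA repair defect were exposed to test compounds, and growth was compared with vehicle-treated controls to give percent inhibition.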
# [2] = NCI Yeast Anticancer Drug Screen. Data for the mec2-1 strain (AID 157); details: S. cerevisiae mec2-1 strain, hits give high values
# Method in brief: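 Readout is yeast growth inhibition, normalised to vehicle-treated controls, in the mec2-1 strain exposed to compound.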
# [3] = NCI Yeast Anticancer Drug Screen. Data for the sgs1 mgt1 strain (AID 161);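 further: 0% = growth of cultures given vehicle only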; details: S. cerevisiae sgs1 mgt1 strain, hits give high values
# Method in brief: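 This yeast growth screen uses a strain with defined DNA-repair lesions; compound-treated growth is compared with vehicle-treated growth.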
# [4] = NCI Yeast Anticancer Drug Screen. Data for the cln2 rad14 strain (AID 165);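 further: 0% = growth equal to vehicle treated cultures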; details: S. cerevisiae cln2 rad14 strain, hits give high values
# Method in brief: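 Relative to vehicle controls, growth inhibition of compound-treated cln2 rad14 yeast was recorded.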
# [5] = NCI Yeast Anticancer Drug Screen. Data for the bub3 strain (AID 167); details: S. cerevisiae bub3 mutant strain, hits give high values
# Method in brief: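 Compounds were applied to a genetically altered yeast strain carrying a cell-cycle control defect. Growth inhibition was scored against vehicle-treated controls.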
# [6] = NCI Yeast Anticancer Drug Screen. Data for the mlh1 rad18 strain (AID 175); details: S. cerevisiae mlh1 rad18 strain growth inhibition, hits give high values
# Method in brief: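 Test agents were incubated with a yeast strain of defined genotype (DNA damage repair defect). Inhibition of growth was derived by comparison with vehicle-exposed cultures.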
# [7] = at 5.0 µM (retest, dose inferred, filed as 0.5)
# [8] = at 50.0 µM (retest, dose inferred, filed as 5.0)
Compound,"growth inhibition [1, 7]","growth inhibition [1, 8]",growth inhibition ([1]; at 50.0 µM),"growth inhibition [2, 7]","growth inhibition [2, 8]",growth inhibition ([2]; at 50.0 µM),"growth inhibition [3, 7]","growth inhibition [3, 8]",growth inhibition ([3]; at 50.0 µM),"growth inhibition [4, 7]","growth inhibition [4, 8]",growth inhibition ([4]; at 50.0 µM),"growth inhibition [5, 7]","growth inhibition [5, 8]",growth inhibition ([5]; at 50.0 µM),"growth inhibition [6, 7]","growth inhibition [6, 8]",growth inhibition ([6]; at 50.0 µM)
CCS(=O)(=O)OC(C)CCl (configuration not stated),-2%,-3%,-5.65%,1%,0%,-14.7%,0%,-1%,11.8%,-2%,2%,70.2% (active),-2%,-3%,-4.9%,-2%,-5%,49.5%
C=C1CC(COc2ccc3c(C)cc(=O)oc3c2)(c2ccccc2)OC1=O (configuration not stated),32%,8%,36%,-6%,17%,27%,17%,32%,59.6%,-20%,-6%,32%,32%,30%,30.2%,-10%,22%,41.6%
CC(=O)Oc1ccc2ccccc2c1CN(Cc1c(OC(C)=O)ccc2ccccc12)C(C)=O,9%,64%,88.8% (active),9%,53%,72.8% (active),4%,84% (active),89.6% (active),3%,88% (active),93.8% (active),3%,80% (active),93.8% (active),11%,85% (active),55%
N#Cc1ccc(Oc2nc3ccccc3nc2-c2ccccc2)cc1,0%,21%,38.2%,-4%,39%,22.2%,12%,52%,33.9%,-6%,23%,62.8%,5%,86% (active),27.8%,-4%,27%,53.5%
O=C(O)C(CCc1cccc2ccccc12)c1ccccc1 (configuration not stated),13%,97% (active),99.6% (active),2%,95% (active),99.2% (active),5%,98% (active),99.5% (active),-4%,96% (active),99.3% (active),3%,73% (active),99% (active),5%,98% (active),99.4% (active)
Cc1occc1C(=S)Nc1ccc(Cl)c(C(=O)OCC(F)(F)F)c1,23%,92% (active),92.2% (active),21%,93% (active),92.8% (active),26%,96% (active),90.8% (active),21%,97% (active),88.5% (active),29%,99% (active),91.2% (active),27%,96% (active),86.8% (active)
COc1ccc(CCNC(=S)/N=C\C(C(=O)c2ccccc2)=C(\O)c2ccccc2)cc1OC,1%,95% (active),99% (active),0%,93% (active),98.8% (active),-2%,75% (active),99% (active),-25%,98% (active),97.8% (active),0%,99% (active),98.8% (active),3%,97% (active),98.6% (active)
Oc1cccc2ccc(/C=C/c3ccccn3)nc12,1%,98% (active),97.4% (active),2%,97% (active),97.2% (active),-6%,98% (active),98.2% (active),-3%,96% (active),95% (active),-2%,98% (active),97.1% (active),2%,98% (active),98.5% (active)
C1=CC2OC2CCCCCCCC1 (mixture of isomers),7%,75% (active),83.2% (active),0%,80% (active),62.5%,2%,78% (active),84.8% (active),-2%,59%,31.6%,-5%,73% (active),50.7%,1%,90% (active),70.9% (active)
